About 85 (4%) of roughly 1,900 compounds were called active. No stated cut-off is given here; in the data, active means inhibition above about 40%; inactive means the rest. A selection follows.
Molecular target: 72 kDa type IV collagenase (Homo sapiens) (UniProt P08253)
Assay: inhibitors of human MMP-2 protease – biochemical, fluorescence, single concentration, counter-screen for RPN11 inhibitor project, confirmation (AID 602330);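 further: human MMP-2 activated beforehand with APMA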
Conditions: recombinant MMP-2, FRET peptide cleavage fluorescence; at 20 µM; active compounds read high

72 kDa type IV collagenase (Homo sapiens), sequence (P08253 whole entry, looked up): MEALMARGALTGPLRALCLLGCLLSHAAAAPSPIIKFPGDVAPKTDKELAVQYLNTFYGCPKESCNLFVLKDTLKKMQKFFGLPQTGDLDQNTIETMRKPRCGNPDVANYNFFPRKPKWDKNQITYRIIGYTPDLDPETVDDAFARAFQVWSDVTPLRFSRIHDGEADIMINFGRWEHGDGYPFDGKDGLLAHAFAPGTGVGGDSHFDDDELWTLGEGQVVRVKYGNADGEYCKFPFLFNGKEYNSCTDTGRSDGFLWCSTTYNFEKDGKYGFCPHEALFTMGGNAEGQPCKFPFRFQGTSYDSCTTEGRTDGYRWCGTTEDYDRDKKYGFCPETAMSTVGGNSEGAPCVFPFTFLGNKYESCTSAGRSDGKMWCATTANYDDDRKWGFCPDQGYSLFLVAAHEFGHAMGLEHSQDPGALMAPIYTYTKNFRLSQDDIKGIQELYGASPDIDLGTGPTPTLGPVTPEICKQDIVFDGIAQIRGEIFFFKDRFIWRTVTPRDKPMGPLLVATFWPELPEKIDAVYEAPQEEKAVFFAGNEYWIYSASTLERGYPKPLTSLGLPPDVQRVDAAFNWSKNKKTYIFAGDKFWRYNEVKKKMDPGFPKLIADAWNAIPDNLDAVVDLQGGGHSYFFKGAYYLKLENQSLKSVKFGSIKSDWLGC

| Structure (SMILES) | inhibition |
| --- | --- |
| Cc1oc2c(C)c3oc(=O)c(CC(=O)N[C@@H](CC(C)C)C(=O)N[C@@H](Cc4ccccc4)C(=O)O)c(C)c3cc2c1C | -12.8% (inactive) |
| CN(C)c1ccc(-n2cccc2/C=C2/SC(=Nc3ccc(F)cc3)NC2=O)cc1 | 11.2% (inactive) |
| CCOc1cc(/C=C2\SC(N3CCCC(C)C3)=NC2=O)ccc1O (configuration not stated) | -18.9% (inactive) |
| CCCS(=O)(=O)N1CCCC(C(=O)NCc2ccco2)C1 (configuration not stated) | -7.67% (inactive) |
| Cc1nc2ccccc2nc(=O)c1NNc1ccc([N+](=O)[O-])cc1 | -26.6% (inactive) |
| Cc1c(NC(=O)CSc2cccc3cccnc23)c(=O)n(-c2ccccc2)n1C | -0.79% (inactive) |
| CN=c1scc(-c2cc(OC)ccc2OC)n1/N=C/c1c(C)[nH]c2ccccc12 | 22.9% (inactive) |
| CCc1ccc(NC(=O)CS(=O)CC(=O)NCCCc2ccccc2)cc1 (configuration not stated) | -2.62% (inactive) |
| Cc1cc(/C=C2/SC(=O)N(CC(=O)N3CCCC3)C2=O)ccc1N1CCOCC1 | -23% (inactive) |
| CC1CCN(c2ccc3c(c2)S(=O)(=O)c2cc(C(=O)O)ccc2C3=O)CC1 | -51.3% (inactive) |
| O=C(OCc1cc2ccccc2[nH]c1=O)c1cccnc1 | -65.4% (inactive) |
| N#Cc1ccc(C(=O)Nc2cccc3cccnc23)c(F)c1 | -11% (inactive) |
| C=CCn1c(=S)[nH]c2scc(-c3ccco3)c2c1=O | 40.5% (active) |
| CCOC(=O)N1CCC(NC(=O)C(NS(=O)(=O)c2ccc3c(c2)CCN3C(=O)CC)C(C)C)CC1 (configuration not stated) | -20.7% (inactive) |
| CCCCCCSc1ccc([C@@H]2[C@H]3C(=O)N(CC)C(=O)[C@H]3[C@]3(C(=O)OC)CCCCN23)cc1 | -13.2% (inactive) |
| Oc1ccc(/C=N/Nc2nc(-c3ccccc3F)nc3ccccc23)c(O)c1 | -56.3% (inactive) |
| O=C(Nc1ccc(-c2nnc(-c3ccccc3)o2)cc1)c1ccc(Br)o1 | 35.4% (inactive) |
| CC(C)CC1C(=O)N(Cc2cn(Cc3ccco3)nn2)CCS(=O)(=O)N1Cc1ccc(-c2ccc(Cl)c(Cl)c2)cc1 (configuration not stated) | -38.5% (inactive) |
| C=CC[n+]1c(-c2ccc(C)cc2)csc1NNC(=O)Nc1ccccc1 | 26% (inactive) |
| Cc1c(N=Nc2ccc(N(C)C)cc2)c(=O)n(-c2ccccc2)n1C | -25.6% (inactive) |
| CCOc1cc(/C=C2\SC(N3CCCCC3)=NC2=O)ccc1O | -18.1% (inactive) |
| COC1=C/C(=C/c2c(N)n3nc(CC(=O)N4CCOCC4)sc3nc2=O)C=CC1=O | 12% (inactive) |

Source: PubChem BioAssay AID602330 (Sanford-Burnham Center for Chemical Genomics, 2012)
